Assay results from PubChem BioAssay (EPA / NIEHS).
Active and inactive are the calls of the source. The calls were made as follows: active = hit-call score of the fitted dose curve at least 0.9, where 1 is the maximum; inactive = score below 0.9.

Tests used:
[1] = read-out: serum amyloid A (SAA), SAA1 (gene 6288); assay: BSK_CASM3C_SAA: BioMAP Diversity Plus: CASM3C Assay for serum amyloid A (SAA) Biomarker Activity (AID 2283049); settings: primary human coronary artery smooth muscle cells; actives raise or lower the signal;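 also: SAA protein level quantified by ELISA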
[2] = BSK_CASM3C_SRB: Viability Assessment in the BioMAP Diversity Plus: CASM3C Assay (AID 2283050); settings: primary human coronary artery smooth muscle cells;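 also: total protein by SRB staining as cytotoxicity measure in parallel cultures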
[3] = read-out: Thrombomodulin, THBD (gene 7056); assay: BSK_CASM3C_Thrombomodulin: BioMAP Diversity Plus: CASM3C Assay for Thrombomodulin Biomarker Activity (AID 2283051); settings: primary human coronary artery smooth muscle cells; actives raise or lower the signal;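 also: thrombomodulin protein level measured by ELISA 24 h after dosing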
[4] = read-out: Tissue Factor, F3 (gene 2152); assay: BSK_CASM3C_TissueFactor: BioMAP Diversity Plus: CASM3C Assay for Tissue Factor Biomarker Activity (AID 2283052); settings: primary human coronary artery smooth muscle cells; actives raise or lower the signal;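 also: cell surface tissue factor protein level read by ELISA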
[5] = read-out: Interferon-gamma inducible Protein 10 (IP10), CXCL10 (gene 3627); assay: BSK_hDFCGF_IP10: BioMAP Diversity Plus: hDFCGF Assay for Interferon-gamma inducible Protein 10 (IP10) Biomarker Activity (AID 2283053); settings: primary human foreskin fibroblasts; actives raise or lower the signal
Method in brief: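 ELISA read-out of IP-10 (CXCL10) from primary human skin fibroblasts, 24 h after compound addition. Gain or loss of signal versus DMSO baseline, bidirectional curve fitting.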

[6] = read-out: Urokinase-type plasminogen activator receptor (uPAR), PLAUR (gene 5329); assay: BSK_CASM3C_uPAR: BioMAP Diversity Plus: CASM3C Assay for Urokinase-type plasminogen activator receptor (uPAR) Biomarker Activity (AID 2283054); settings: primary human coronary artery smooth muscle cells; actives raise or lower the signal;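 also: cell-surface uPAR protein level quantified by ELISA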
[7] = read-out: Vascular cell adhesion molecule 1 (VCAM1), VCAM1 (gene 7412); assay: BSK_CASM3C_VCAM1: BioMAP Diversity Plus: CASM3C Assay for Vascular cell adhesion molecule 1 (VCAM1) Biomarker Activity (AID 2283055); settings: primary human coronary artery smooth muscle cells; actives raise or lower the signal;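 also: VCAM-1 protein level quantified by ELISA on the cells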
[8] = read-out: Collagen III, COL3A1 (gene 1281); assay: BSK_hDFCGF_CollagenIII: BioMAP Diversity Plus: hDFCGF Assay for Collagen III Biomarker Activity (AID 2283056); settings: primary human foreskin fibroblasts; actives raise or lower the signal
Method in brief: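 Response relative to DMSO, fitted in both directions, reflects ELISA-measured collagen III in human primary skin fibroblasts 24 h after compound addition.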

[9] = read-out: Epidermal growth factor receptor (EGFR), EGFR (gene 1956); assay: BSK_hDFCGF_EGFR: BioMAP Diversity Plus: hDFCGF Assay for Epidermal growth factor receptor (EGFR) Biomarker Activity (AID 2283057); settings: primary human foreskin fibroblasts; actives raise or lower the signal
Method in brief: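 ELISA readout of EGFR on human dermal fibroblasts (primary foreskin cells), 24 h post-dosing; bidirectional curve fit vs DMSO baseline, gain or loss of signal scored.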

[10] = read-out: Interleukin-8 (IL8), CXCL8 (gene 3576); assay: BSK_hDFCGF_IL8: BioMAP Diversity Plus: hDFCGF Assay for Interleukin-8 (IL8) Biomarker Activity (AID 2283058); settings: primary human foreskin fibroblasts; actives raise or lower the signal
Method in brief: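 Fibroblast monolayers (human foreskin, hDFCGF) received test chemical for 24 h before ELISA detection of IL-8; either increases or decreases relative to DMSO count as activity.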

[11] = read-out: Macrophage colony-stimulating factor (MCSF), CSF1 (gene 1435); assay: BSK_hDFCGF_MCSF: BioMAP Diversity Plus: hDFCGF Assay for Macrophage colony-stimulating factor (MCSF) Biomarker Activity (AID 2283060); settings: primary human foreskin fibroblasts; actives raise or lower the signal
Method in brief: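 fibroblasts (human foreskin, primary), 24 h post-dose; M-CSF by ELISA; bidirectional fit, DMSO = baseline.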

[12] = BSK_hDFCGF_SRB: Viability Assessment in the BioMAP Diversity Plus: hDFCGF Assay (AID 2283061); settings: primary human foreskin fibroblasts;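 also: cells exposed to compound for 24 h before the read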
Method in brief: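 SRB-based viability read on primary human skin fibroblasts at 24 h: TCA fixation, 0.1% dye, 560 nm. Gain or loss of signal is fitted against the DMSO negative control.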

[13] = read-out: TIMP metallopeptidase inhibitor 1 (TIMP1), TIMP1 (gene 7076); assay: BSK_hDFCGF_TIMP1: BioMAP Diversity Plus: hDFCGF Assay for TIMP metallopeptidase inhibitor 1 (TIMP1) Biomarker Activity (AID 2283062); settings: primary human foreskin fibroblasts; actives raise or lower the signal
Method in brief: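 Bidirectional curve fitting against DMSO baseline yielded this endpoint, based on ELISA detection of TIMP-1 in primary human foreskin fibroblasts exposed to compound for 24 h.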

[14] = read-out: Monokine induced gamma interferon (MIG), CXCL9 (gene 4283); assay: BSK_hDFCGF_MIG: BioMAP Diversity Plus: hDFCGF Assay for Monokine induced gamma interferon (MIG) Biomarker Activity (AID 2283063); settings: primary human foreskin fibroblasts; actives raise or lower the signal
Method in brief: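 Endpoint derived by bidirectional fitting relative to DMSO; MIG quantified via ELISA in primary human foreskin fibroblasts harvested 24 h after dosing.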

[15] = read-out: Matrix Metallopeptidase 1 (MMP1), MMP1 (gene 4312); assay: BSK_hDFCGF_MMP1: BioMAP Diversity Plus: hDFCGF Assay for Matrix Metallopeptidase 1 (MMP1) Biomarker Activity (AID 2283064); settings: primary human foreskin fibroblasts; actives raise or lower the signal
Method in brief: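 ELISA read-out of MMP1 from human foreskin fibroblasts (primary skin cells), 24 h post-dose. Gain or loss of signal was fitted bidirectionally versus DMSO negative control; cytotoxicity was checked by SRB in parallel cultures.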

[16] = read-out: Vascular cell adhesion molecule 1 (VCAM1), VCAM1 (gene 7412); assay: BSK_hDFCGF_VCAM1: BioMAP Diversity Plus: hDFCGF Assay for Vascular cell adhesion molecule 1 (VCAM1) Biomarker Activity (AID 2283065); settings: primary human foreskin fibroblasts; actives raise or lower the signal
Method in brief: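 Measured after 24 h chemical treatment of primary human skin fibroblasts, VCAM-1 was detected by ELISA and concentration-response analysed in both directions versus DMSO vehicle.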

[17] = read-out: Plasminogen activator inhibitor-1 (PAI1), SERPINE1 (gene 5054); assay: BSK_hDFCGF_PAI1: BioMAP Diversity Plus: hDFCGF Assay for Plasminogen activator inhibitor-1 (PAI1) Biomarker Activity (AID 2283066); settings: primary human foreskin fibroblasts; actives raise or lower the signal
Method in brief: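 ELISA readout of PAI-1 from primary human skin fibroblast cultures, 24 h after compound addition. Gain or loss of signal was fitted bidirectionally against DMSO baseline.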

[18] = read-out: Intercellular Adhesion Molecule 1 (ICAM1), ICAM1 (gene 3383); assay: BSK_KF3CT_ICAM1: BioMAP Diversity Plus: KF3CT Assay for Intercellular Adhesion Molecule 1 (ICAM1) Biomarker Activity (AID 2283067); settings: primary human keratinocytes with fibroblasts; actives raise or lower the signal
Method in brief: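 Bidirectional curve fitting against a DMSO baseline was applied to ICAM-1 ELISA signal from primary human skin co-cultures harvested 24 h after treatment, with SRB staining of parallel wells for overt cytotoxicity.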

[19] = read-out: Interferon-gamma inducible Protein 10 (IP10), CXCL10 (gene 3627); assay: BSK_KF3CT_IP10: BioMAP Diversity Plus: KF3CT Assay for Interferon-gamma inducible Protein 10 (IP10) Biomarker Activity (AID 2283068); settings: primary human keratinocytes with fibroblasts; actives raise or lower the signal
Method in brief: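 KF3CT co-culture (keratinocytes + foreskin fibroblasts), 24 h compound, IP-10 by ELISA; bidirectional fit vs DMSO baseline.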

Measured: outcome

OCc1ccco1
inactive: all assays above

CN(C)N=O
inactive: all assays above

C[C@]12CCC(=O)C[C@@H]1CC[C@@H]1[C@@H]2CC[C@]2(C)[C@@H](O)CC[C@@H]12
inactive: all assays above

CCC(=O)C(CC(C)N(C)C)(c1ccccc1)c1ccccc1 (stereo not given)
inactive: all assays above

CCOP(=S)(OCC)Oc1ccc(S(C)=O)cc1 (stereo not given)
inactive: all assays above
